Source: paper PMC6919601, “Identification of Plasmodium dipeptidyl aminopeptidase allosteric inhibitors by high throughput screening” (PLoS ONE, 2019)
Hit rate of the full screen: of about 110,000 compounds, about 230 (0.21%) showed an effect of 50% or more. Only a selection was taken, and strong results are over-represented in it overall.

Biological target: DPAP1 (Plasmodium falciparum, UniProt Q8IIJ9)
Assay: primary screen, percent inhibition; read by cleavage of a fluorogenic dipeptide substrate; higher = more effect of the substance
Parameters: species or system P. falciparum D10 trophozoite lysates; single well
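Also: 30 min substrate incubation versus DMSO and 10 µM JCP410 controls.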

DPAP1, sequence (Q8IIJ9 whole entry, looked up): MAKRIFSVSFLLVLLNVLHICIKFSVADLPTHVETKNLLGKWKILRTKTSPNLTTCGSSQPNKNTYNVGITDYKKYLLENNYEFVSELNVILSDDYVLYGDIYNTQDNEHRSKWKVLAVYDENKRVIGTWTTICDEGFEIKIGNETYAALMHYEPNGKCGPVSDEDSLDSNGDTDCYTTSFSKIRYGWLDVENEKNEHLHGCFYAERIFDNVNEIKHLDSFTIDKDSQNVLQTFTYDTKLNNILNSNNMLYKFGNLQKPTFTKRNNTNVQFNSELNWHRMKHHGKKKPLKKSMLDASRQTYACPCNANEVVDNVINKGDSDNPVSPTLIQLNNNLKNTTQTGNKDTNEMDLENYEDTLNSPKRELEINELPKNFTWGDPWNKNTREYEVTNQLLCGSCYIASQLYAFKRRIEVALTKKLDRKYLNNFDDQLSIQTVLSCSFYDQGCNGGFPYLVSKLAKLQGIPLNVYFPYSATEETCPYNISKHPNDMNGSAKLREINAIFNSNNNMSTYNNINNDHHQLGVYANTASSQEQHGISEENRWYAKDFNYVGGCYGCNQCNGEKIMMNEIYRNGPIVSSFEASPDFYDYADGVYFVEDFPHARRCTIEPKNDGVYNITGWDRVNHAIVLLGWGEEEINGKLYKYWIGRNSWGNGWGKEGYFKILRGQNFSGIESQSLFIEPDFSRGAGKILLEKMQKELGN

| Structure (SMILES) | % Inhibition @ 10 uM |
| --- | --- |
| COc1ccccc1CNC(=O)[C@H](CCSC)N1Cc2ccccc2C1=O | 2.93% |
| CC(NCC(O)Cn1nnnc1-c1ccccc1)c1ccccc1 (centres unmarked) | 2.5% |
| C=CCOCC(O)CSc1nc(C)cc(C)n1 (centres unmarked) | 3.48% |
| CCCCNC(=O)C(CC)n1nc(C)c2sc3ccccc3c2c1=O (centres unmarked) | -2.61% |
| CN(CC(=O)NC1CCCCCC1)S(=O)(=O)c1ccc(F)cc1 | 3.17% |
| Cc1nc2c(c(C)c1CCC(=O)N1CCC(C)CC1)c(=O)n(C)c(=O)n2C | -3.1% |
| Cc1cc(S(=O)(=O)N2CCC(n3c(O)nc4ccccc43)CC2)ccc1-n1cnnn1 | -0.671% |
| COc1ccccc1-c1coc2cc(OCC(=O)O)ccc2c1=O | -1.92% |
| CC(=O)Nc1ccc(Oc2cccc(Oc3ccc(NC(C)=O)cc3)c2)cc1 | -6.02% |
| CCN(CC)C(=O)Cn1cc(S(=O)(=O)Cc2cc(C)ccc2C)c2ccccc21 | 0.292% |
| O=C(c1ccccn1)c1conc1C(=O)c1ccc(Br)cc1 | 3.72% |
| OCC(O)Cn1c2ccccc2c2ccccc21 (centres unmarked) | 1.44% |
| CC(C)C(=O)NC(c1ccc(Cl)cc1)c1ccc2cccnc2c1O (centres unmarked) | -8.88% |
| COc1ccc2cc3cc(C(=O)N4CCN(Cc5ccccc5)CC4)sc3nc2c1 | 4.61% |
| COC(=O)c1sccc1-n1c(S)c(C#N)c(N)c(C#N)c1=N | -2.21% |
| O=C(C1CCCC1)N1CCN(C(c2ccccc2)c2ccccc2)CC1 | 0.795% |
| Cc1ccc(NC(=O)CN2C(=O)S/C(=C\c3ccccc3C)C2=O)cc1 | -5.4% |
| c1ccc(C(CCNC2CN3CCC2CC3)c2ccccc2)cc1 (centres unmarked) | -0.0908% |
| CCn1c(C(=O)N2CCC(C(=O)NCCC(C)C)CC2)cc2sccc21 | 92.1% |
| Cc1cc(C)c2c(n1)sc1c(=O)oc(C)nc12 | -0.13% |
| Cc1cc(Br)ccc1OCC(=O)O/N=C(\N)c1cccnc1 | -6.94% |
| O=[N+]([O-])c1ccc(CSc2ccc(Cl)cc2)cc1 | 2.22% |
| Cc1c(CC(C)C)nc(N)c(C#N)c1-c1ccc(F)cc1 | 2.92% |
| CCOc1cc(-c2c(C)c(C)nc(N)c2C#N)ccc1O | -1.79% |
| CC1=C(C(=O)OC2CCCC2)C(c2ccsc2)C2=C(O)CC(c3cccs3)CC2=N1 (centres unmarked) | 0.146% |

| Structure (SMILES) | % Inhibition @ 10 uM |
| --- | --- |
| CCCCCCc1cc2cc(C(=O)O)c(=O)oc2cc1O | 4.08% |
| COc1ccc2nc3sc(C(=O)NCCN4CCOCC4)cc3cc2c1 | 3.07% |
| CCCOc1ccc(C2C3=C(O)CC(C)(C)CC3=NC(C)=C2C(=O)Nc2ccccc2OC)cc1 (centres unmarked) | -0.864% |
| CCOc1ccc(C2CC(=O)N3CN(Cc4ccco4)CSC3=C2C#N)cc1 (centres unmarked) | 43.4% |
| CCOc1ccc(CCNC(=O)c2noc3c2COc2ccccc2-3)cc1OCC | 80.8% |
| COc1ccc(C(=O)Sc2nc(C)cc(C)n2)cc1 | 54.6% |
| Cc1ccc(S(=O)(=O)N2CCCN(S(=O)(=O)c3ccc(C)c(C)c3)CC2)cc1C | 22.6% |
| Cc1[nH]nc(O)c1C(c1c(O)n[nH]c1C)c1c[nH]c2ccccc12 | -6.24% |
| CCOc1ccc(C(=O)CCNC(C(=O)O)C(C)CC)cc1 (centres unmarked) | 71% |
| CC(C)CCn1nnc2sc3c(c2c1=O)CCC(C)C3 (centres unmarked) | -6.78% |
| COCCNC(=O)c1noc2c1COc1ccccc1-2 | 60% |
| O=C1/C(=C/c2ccc3nccnc3c2)CCC1C1CCCC1 (centres unmarked) | 66.2% |
| O=C(c1ccc(Oc2ccccc2)cc1)c1nc2c(n1O)CCCC2 | 1.74% |
| CCCCn1c2ccccc2c2nnc(S)nc21 | 36.5% |
| COCCNC(=O)CCNS(=O)(=O)c1ccc(C)cc1 | -0.256% |
| COc1cc(C2CC(=O)N3CN(C4CCCCC4)CSC3=C2C#N)ccc1O (centres unmarked) | -1.28% |
| Cc1ccc(N(CC(=O)Nc2ccc(CC#N)cc2)S(=O)(=O)c2ccccc2)c(C)c1 | -6.77% |
| CCSc1nc(-c2ccc(OC)cc2)cc(C(F)(F)F)c1C#N | -1.4% |
| COc1ccc(S(=O)(=O)N2CCSC2c2ccc(C)cc2)cc1 (centres unmarked) | -3.45% |
| Cc1nc(SCC(=O)O)c(C#N)c(C)c1C | 72.9% |
| COc1ccc(CNC(=O)c2cc3c(O)nc4ccc(C)cc4c3s2)cc1 | 1.72% |
| CC1CCN(C(=O)Cn2cnc3c(nnn3Cc3ccccc3F)c2=O)CC1 | 24% |
| CCOC(=O)c1c(CC(C)C)csc1NC(=O)c1ccc(C)cc1 | -5.9% |
| CCc1c(C#N)c(S)nc(C)c1C(=O)Nc1ccccc1 | 55% |
| Cc1oc2c(C)c3oc(=O)c(CC(=O)N4CCOCC4)c(C)c3cc2c1-c1ccccc1 | 2.54% |
